Common to all, as to assay: NCI-60 one-dose screen, 48 h (100 = growth as untreated, 0 = no growth, -100 = all killed)
Details in all cases: 10 µM unless noted

The subject of test [1] is NCI-H23 lung.
In test [2] the test system is NCI-H226 lung.
The subject of test [3] is NCI-H322M lung.
The test system of test [4] is HOP-62 NSCLC.
Test [5] has as its system NCI-H460 lung.
Test [6] relates to HOP-92 NSCLC.
Test [7] relates to A549/ATCC NSCLC.
The test system of test [8] is 786-0 renal.
Test [9] has as its system COLO 205 colon.
Test [10] concerns DU-145 prostate.
For test [11], the system named is K-562 leukemia.
In test [12] the test system is MALME-3M melanoma.
The subject of test [13] is MDA-MB-231 breast.
Test [14] relates to RXF 393 renal.
For test [15], the system named is SF-268 CNS.
For test [16], the system named is SF-295 CNS.
Test [17] has as its system SF-539 CNS.
Test [18] relates to UACC-257 melanoma.
For test [19], the system named is M14 melanoma.
In test [20] the test system is NCI-H522 lung.

About 83,000 compounds went through this panel and 20% of them were active in at least one assay; those are over-represented in the sample as a whole.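 The endpoint reported here, percent growth, reads 100 for growth as untreated, 0 for no net growth and -100 for all cells dead.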 Unmarked numbers belong to inactive results. Calls of active or inactive are those of the source. The calls were made as follows: active = growth percent below 10; inactive = the rest.

`CN1C(=O)/C(=C/c2ccc(C(=O)Nc3ncc(Cc4ccc(F)cc4)s3)cc2)SC1=S`: the growth in test [1] is 62.1%; in test [2], 65.3%; in test [3], 52%; in test [4] it was 44.9%; in [5] it was 20.2%; in test [6], 44.2%. Further, the growth in test [7] was 46.8%; in [8], 51.9%; in test [9], 72.3%; in test [10], 38.8%; in [11], 44.7%; in [12], 47.1%. Further, the growth was 56.2% in test [13]; 36.8% in [14]; 49.1% in [15]; 24.3% in test [16]; 38.4% in [17]; 65.6% in test [18]. Besides, in test [19], the growth was 19.6%.
On to `O=C(/C=C/C12c3ccccc3C(c3ccccc31)C1C(=O)NC(=O)C12)c1ccccn1` (stereo not drawn), for which the growth was -8.66% (active) in test [1]; 48.5% in [2]; -4.26% (active) in [3]; -22.7% (active) in test [4]; -18.5% (active) in test [5]; 7.45% (active) in test [20]. The growth in [7] is 6.07% (active); in [8], 1.59% (active); in test [9], -50.5% (active); in test [10], 15.3%; in test [11], 8.81% (active); in [12], 19.1%. Besides, the growth in test [13] was 16.4%; in [14], -46.3% (active); in test [15] it was 24.1%; in test [16], 16%; in test [17] it was -7.59% (active); in [18] it was 33.8%. The growth in [19] was -15.4% (active).
Regarding `O=C1C(Cl)=C(NCCN2CCOCC2)C(=O)c2ncccc21`, the growth in test [1] is -41.8% (active); in test [2] it was -37.8% (active); in [3] it was 1.09% (active); in [4] it was -63% (active); in test [5], 0.786% (active); in test [6], 72.6%. Also, the growth in test [7] is -54.3% (active); in [8], 18.1%; in test [9], -75.2% (active); in [10], -88.5% (active); in test [11] it was -33.5% (active); in test [12] it was -79.3% (active). The growth in [13] is 18.6%; in [14] it was -27.5% (active); in [15] it was 11%; in test [16], -40.5% (active); in test [17] it was -85.8% (active); in [18], -92.8% (active). Also, the growth in [19] is -85.9% (active).
`COc1cc(C(=O)/C=C/c2ccc(N3CCN(C)CC3)cc2)cc(OC)c1OC`: the growth in test [1] is 90%; in test [2], 101%; in test [3], 89.7%; in test [4], 91.4%; in test [5], 100%; in [6], 98.5%. Also, the growth in [7] is 101%; in test [8] it was 106%; in [9], 91.3%; in [10] it was 104%; in test [11], 2.23% (active); in test [12] it was 86.3%. Besides, the growth in [13] is 92%; in test [14], 107%; in [15], 97.9%; in [16], 95.2%; in [17] it was 96.7%; in [18] it was 99.3%. In test [19], the growth was 94.8%.
Regarding `COc1ccc(-c2nnc(SCC(=O)Nc3ccc(/C(C)=N\O)cc3)n2-c2ccccc2)cc1OC`, the growth was 68.8% in test [1]; 81.9% in test [2]; 75.7% in test [3]; -26.4% (active) in [4]; 102% in test [5]; -8.56% (active) in test [6]. The growth in [7] was 70.7%; in test [8], 64.5%; in test [9] it was 99.1%; in test [10], 88.3%; in test [11], 105%; in test [12] it was 61.8%. The growth in test [13] is 47.9%; in [14], 32.3%; in [15] it was 30.6%; in test [16] it was 39.1%; in test [17], 43%; in test [18] it was 91.8%. Moreover, the growth in [19] is 89.9%.
In the case of `CC(O)c1ncc(/C=C2\SC(=S)N(Cc3ccccc3)C2=O)s1` (stereo not drawn), the growth in test [1] is 103%; in [2], 97.2%; in [3] it was 100%; in test [4], 104%; in test [5], 104%; in [6], 73.4%. For the same compound, the growth in test [7] was 105%; in [8] it was 87.3%; in [9], 96.2%; in [10], 89.2%; in test [11], 87.9%; in test [12], 93.2%. Further, the growth in test [13] was 94%; in test [14], 102%; in test [15], 89.8%; in test [16], 102%; in test [17], 85%; in [18], 96.2%. For the same compound, the growth in test [19] was 93.8%.
Consider `CC/C=C1/C(=O)C=C[C@@H]1C/C=C\CCCC(=O)OC`, for which the growth is 74.8% in test [1]; 88.1% in test [2]; 108% in [3]; 90.5% in test [4]; 97.9% in test [5]; -38.3% (active) in test [20]. Moreover, the growth in test [7] was 90.2%; in [8], 82.5%; in [9], 97.3%; in [10], 77.1%; in test [11], 4.34% (active); in test [12], 56.3%. Besides, the growth was 28.7% in test [13]; 103% in test [14]; 79.7% in test [15]; 88.7% in test [16]; 108% in [17]; 73.1% in test [18]. Further, the growth in [19] is 50.5%.
